These results are taken from PubChem BioAssay.

Active and inactive are the calls of the source.

One experiment deals with Albumin (Bos taurus) (UniProt P02769). The experiment in a line: bovine serum albumin binders on microarray, profiling panel, artefact control for SMM control protein annotation, biochemical, small-molecule microarray, Alexa647 label, 635/667 nm fluorescence (AID 1118).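 Note: score merges 667 nm emission intensity and signal-to-noise per printed compound spot.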 The settings on record: BSA-A647 binding, fluorescence 635 nm, higher = more signal.
Experiment [1] is described as follows: small-molecule microarray binders of probe aXIP, primary screen, biochemical, NeuroSMM set, 635/667 nm fluorescence (AID 1119).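 Note: probe is the protein aXip251-270 applied at 1 µg/mL to compound-printed slides; binding of probe to printed compounds measured as 667 nm fluorescence plus signal to noise.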 The settings on record: higher = more signal, called active from +8 up or from −8 down.
The nature of experiment [2]: small-molecule binders of probe aNOTCH3, primary screen, biochemical, small-molecule microarray, 635/667 nm fluorescence (AID 1120).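 Note: probe is a biotin-tagged antibody raised against NOTCH3 rather than NOTCH3 protein; score merges spot fluorescence near 667 nm with spot signal to noise.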 To be noted: higher = more signal.
Experiment [3] can be described thus: small-molecule binders of probe aNOTCH2, primary screen, biochemical, small-molecule microarray, 635/667 nm fluorescence (AID 1121).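 Note: score merges feature fluorescence read at 667 nm with its signal to noise.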 To be noted: higher = more signal.
Experiment [4] has as its target Carbonic anhydrase 2 (Homo sapiens) (UniProt P00918). The experiment in a line: CAII small-molecule binders, profiling panel, biochemical, small-molecule microarray, Alexa647-labelled CAII (AID 1122). To be noted: CAII-A647 binding fluorescence, higher = more signal.
Experiment [5] in a line: COS7 lysate on small-molecule microarray, probe aHis, 635 nm (AID 1123).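 Note: z-score combines 667nm fluorescence intensity with signal-to-noise per printed compound spot.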 The settings on record: COS7 cell lysate, fluorescence, higher = more signal.
Experiment [6] is described as follows: compound binding in COS7 lysate, probe aLAP1, primary screen, cell lysate, small-molecule microarray (AID 1124).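 Note: lysate comes from COS7 cells expressing LAP1 and is applied at 0.3 µg/mL; score merges spot fluorescence near 667 nm with signal-to-noise over triplicate slides.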 To be noted: probe aLAP1, fluorescence, higher = more signal.
The test system of the next experiment is Sam68 (KHDRBS1). The experiment in a line: Sam68 small-molecule binders, primary screen, biochemical, small-molecule microarray, 635 nm fluorescence (AID 1125).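 Note: score merges 667 nm channel intensity with signal to noise over triplicate slides.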 To be noted: small-molecule microarray binding, higher = more signal.
Experiment [7] relates to Chordin-like protein 2 (CHRDL2). As to the kind of experiment: CHRDL2 small-molecule binders, primary screen, biochemical, small-molecule microarray, 635 nm fluorescence (AID 1126).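 Note: printed compound slides probed with Chrdl2 protein at 4 µg/mL for 1 h at 4 C; score merges 667 nm emission intensity with signal to noise over three replicate slides.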 The settings on record: small-molecule microarray binding, fluorescence 635 nm; higher = more signal.
The target in experiment [8] is Concanavalin-A (Canavalia ensiformis) (UniProt P02866). As to the kind of experiment: ConA small-molecule binders, primary screen, artefact control for SMM control protein annotation, biochemical, small-molecule microarray, Alexa647 label, 635 nm (AID 1127).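 Note: z combines 667 nm emission intensity with signal-to-noise across three replicate slides.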 The settings on record: ConA-A647 binding fluorescence, higher = more signal.
Experiment [9] is described as follows: anti-His antibody binders, primary screen, artefact control for SMM control protein annotation, biochemical, small-molecule microarray, 635 nm fluorescence (AID 1128).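 Note: score merges feature fluorescence with signal-to-noise for each printed compound spot.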 To be noted: anti-His Alexa647 antibody binding, higher = more signal.
Experiment [10] has as its system Human papillomavirus type 1a E7 protein (residues 1-88). The experiment in a line: HPV1a E7 small-molecule binders, primary screen, biochemical, small-molecule microarray, residues 1-88, 635 nm (AID 1129). The settings on record: small-molecule microarray binding, fluorescence 635 nm; higher = more signal.
The target of experiment [11] is Focal adhesion kinase 1 (Homo sapiens) (UniProt Q05397). As to the kind of experiment: small-molecule microarray binders of FAK, primary screen, biochemical, 635/667 nm fluorescence, BSA, DTT (AID 1130).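 Note: composite of spot emission at 667 nm and signal to noise over triplicate slides.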 To be noted: PTK2 binding, 635 nm fluorescence, higher = more signal.
The test system of experiment [12] is Fibrinogen (Alexa647-labelled). The experiment in a line: fibrinogen binders on compound microarrays, profiling panel, artefact control for SMM control-protein annotation, biochemical, small-molecule microarray, 635/667 nm fluorescence (AID 1131).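 Note: z-score merges 667 nm fluorescence with per-spot signal-to-noise over triplicate slides.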 The settings on record: fibrinogen-A647 binding fluorescence, higher = more signal.
The target of experiment [13] is Follistatin (Homo sapiens) (UniProt P19883). The experiment in a line: follistatin binders on small-molecule microarrays, primary screen, biochemical, small-molecule microarray, 635/667 nm fluorescence (AID 1132). To be noted: FST binding, 635 nm fluorescence, higher = more signal.
In experiment [14] the target is Fibroblast growth factor 2 (Homo sapiens) (UniProt P09038). The experiment in a line: FGF2 binders on small-molecule microarrays, primary screen, biochemical, small-molecule microarray, 635/667 nm fluorescence (AID 1133). The settings on record: small-molecule microarray binding, FGF2, fluorescence 635/667; higher = more signal.
Experiment [15] can be described thus: mitochondrial membrane potential change in A549 cells, profiling panel, cell-based, JC-1 fluorescence, basal, 24 h, 100 nL (AID 1138).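 Note: A549 lung adenocarcinoma cells under basal conditions with no added stimulus; test concentration not given here.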 To be noted: higher = more signal.
The next experiment relates to Lefty1. As to the kind of experiment: Lefty1 binders on small-molecule microarrays, primary screen, biochemical, small-molecule microarray, 635/667 nm fluorescence (AID 1139). The settings on record: small-molecule microarray binding, fluorescence 635/667; higher = more signal.
For experiment [16], the system named is wheat germ agglutinin (Triticum aestivum), Alexa647-labelled. As to the kind of experiment: wheat germ agglutinin binders on compound microarrays, profiling panel, artefact control for SMM control-protein annotation, biochemical, small-molecule microarray, 635/667 nm fluorescence (AID 1140).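 Note: score merges 667 nm feature emission with signal to noise over triplicate slides.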 The settings on record: WGA-A647 binding, 635 nm fluorescence, higher = more signal.

In experiment [17] the target is Luciferin 4-monooxygenase (Photinus pyralis) (UniProt P08659). As to the kind of experiment: firefly luciferase enzyme inhibitors, primary screen, biochemical, luminescence, purified enzyme, 2006 set (AID 1141).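 Note: cell-free assay with purified firefly luciferase at 100 ng per well in PBS; test concentration not given here.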 To be noted: SteadyGlo luminescence, 30 min, higher = more signal, called active from +8 up or from −8 down.
Luciferin 4-monooxygenase (Photinus pyralis), sequence (P08659 whole entry, looked up): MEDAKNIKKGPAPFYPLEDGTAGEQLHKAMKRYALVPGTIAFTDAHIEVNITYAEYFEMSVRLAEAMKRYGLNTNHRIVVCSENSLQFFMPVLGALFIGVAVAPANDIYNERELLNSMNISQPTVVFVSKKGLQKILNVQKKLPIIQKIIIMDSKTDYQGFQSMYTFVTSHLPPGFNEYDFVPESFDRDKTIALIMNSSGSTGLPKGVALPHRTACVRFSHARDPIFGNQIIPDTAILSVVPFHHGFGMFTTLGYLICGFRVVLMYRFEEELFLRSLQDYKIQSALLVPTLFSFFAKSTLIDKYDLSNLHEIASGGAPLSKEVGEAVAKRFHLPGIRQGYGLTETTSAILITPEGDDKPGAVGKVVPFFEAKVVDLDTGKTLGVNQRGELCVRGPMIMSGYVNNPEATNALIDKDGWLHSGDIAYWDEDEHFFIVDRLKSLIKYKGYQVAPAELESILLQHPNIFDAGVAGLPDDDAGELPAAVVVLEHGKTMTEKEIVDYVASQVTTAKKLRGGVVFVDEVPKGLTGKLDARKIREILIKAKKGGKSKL

Fibroblast growth factor 2 (Homo sapiens), sequence (P09038 whole entry, looked up): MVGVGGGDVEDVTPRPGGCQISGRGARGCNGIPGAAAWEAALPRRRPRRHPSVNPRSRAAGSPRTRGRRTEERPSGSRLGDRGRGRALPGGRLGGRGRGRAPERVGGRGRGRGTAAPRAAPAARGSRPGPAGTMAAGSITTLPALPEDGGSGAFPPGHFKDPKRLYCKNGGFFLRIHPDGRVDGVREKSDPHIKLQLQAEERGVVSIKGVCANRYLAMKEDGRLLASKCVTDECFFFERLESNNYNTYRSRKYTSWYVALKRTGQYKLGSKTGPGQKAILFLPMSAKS
Albumin (Bos taurus), sequence (P02769 whole entry, looked up): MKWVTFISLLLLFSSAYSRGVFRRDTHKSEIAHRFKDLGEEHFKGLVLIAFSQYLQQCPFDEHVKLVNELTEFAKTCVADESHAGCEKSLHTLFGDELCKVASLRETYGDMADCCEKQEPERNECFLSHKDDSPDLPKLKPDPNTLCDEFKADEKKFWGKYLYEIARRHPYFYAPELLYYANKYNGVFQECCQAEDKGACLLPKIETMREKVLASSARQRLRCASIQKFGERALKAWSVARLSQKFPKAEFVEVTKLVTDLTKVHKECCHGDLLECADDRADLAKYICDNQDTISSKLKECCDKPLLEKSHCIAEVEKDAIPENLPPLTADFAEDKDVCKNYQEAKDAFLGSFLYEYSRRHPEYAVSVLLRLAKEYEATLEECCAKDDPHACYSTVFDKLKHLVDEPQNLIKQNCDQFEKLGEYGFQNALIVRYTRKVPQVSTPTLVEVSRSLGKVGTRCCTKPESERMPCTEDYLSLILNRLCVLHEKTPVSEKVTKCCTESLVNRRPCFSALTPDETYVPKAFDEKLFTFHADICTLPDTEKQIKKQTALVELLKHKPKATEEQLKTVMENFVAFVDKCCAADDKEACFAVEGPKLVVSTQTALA
Concanavalin-A (Canavalia ensiformis), sequence (P02866 whole entry, looked up): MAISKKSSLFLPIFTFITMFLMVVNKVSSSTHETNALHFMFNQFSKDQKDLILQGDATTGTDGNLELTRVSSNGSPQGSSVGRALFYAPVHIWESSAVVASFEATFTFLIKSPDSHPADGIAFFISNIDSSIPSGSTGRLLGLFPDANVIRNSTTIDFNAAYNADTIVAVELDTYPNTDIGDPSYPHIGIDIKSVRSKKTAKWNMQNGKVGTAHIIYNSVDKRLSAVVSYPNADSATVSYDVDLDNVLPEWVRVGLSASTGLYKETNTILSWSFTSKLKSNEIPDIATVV
Follistatin (Homo sapiens), sequence (P19883 whole entry, looked up): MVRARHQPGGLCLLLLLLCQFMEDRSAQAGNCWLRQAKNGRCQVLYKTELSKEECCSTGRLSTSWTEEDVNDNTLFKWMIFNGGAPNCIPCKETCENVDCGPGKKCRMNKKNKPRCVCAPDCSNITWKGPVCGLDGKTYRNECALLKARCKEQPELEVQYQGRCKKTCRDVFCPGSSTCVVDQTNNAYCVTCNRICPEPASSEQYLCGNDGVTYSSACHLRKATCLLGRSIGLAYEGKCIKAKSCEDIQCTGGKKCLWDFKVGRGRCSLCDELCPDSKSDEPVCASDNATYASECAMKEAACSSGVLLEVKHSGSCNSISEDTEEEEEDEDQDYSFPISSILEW
Focal adhesion kinase 1 (Homo sapiens), sequence (Q05397 whole entry, looked up): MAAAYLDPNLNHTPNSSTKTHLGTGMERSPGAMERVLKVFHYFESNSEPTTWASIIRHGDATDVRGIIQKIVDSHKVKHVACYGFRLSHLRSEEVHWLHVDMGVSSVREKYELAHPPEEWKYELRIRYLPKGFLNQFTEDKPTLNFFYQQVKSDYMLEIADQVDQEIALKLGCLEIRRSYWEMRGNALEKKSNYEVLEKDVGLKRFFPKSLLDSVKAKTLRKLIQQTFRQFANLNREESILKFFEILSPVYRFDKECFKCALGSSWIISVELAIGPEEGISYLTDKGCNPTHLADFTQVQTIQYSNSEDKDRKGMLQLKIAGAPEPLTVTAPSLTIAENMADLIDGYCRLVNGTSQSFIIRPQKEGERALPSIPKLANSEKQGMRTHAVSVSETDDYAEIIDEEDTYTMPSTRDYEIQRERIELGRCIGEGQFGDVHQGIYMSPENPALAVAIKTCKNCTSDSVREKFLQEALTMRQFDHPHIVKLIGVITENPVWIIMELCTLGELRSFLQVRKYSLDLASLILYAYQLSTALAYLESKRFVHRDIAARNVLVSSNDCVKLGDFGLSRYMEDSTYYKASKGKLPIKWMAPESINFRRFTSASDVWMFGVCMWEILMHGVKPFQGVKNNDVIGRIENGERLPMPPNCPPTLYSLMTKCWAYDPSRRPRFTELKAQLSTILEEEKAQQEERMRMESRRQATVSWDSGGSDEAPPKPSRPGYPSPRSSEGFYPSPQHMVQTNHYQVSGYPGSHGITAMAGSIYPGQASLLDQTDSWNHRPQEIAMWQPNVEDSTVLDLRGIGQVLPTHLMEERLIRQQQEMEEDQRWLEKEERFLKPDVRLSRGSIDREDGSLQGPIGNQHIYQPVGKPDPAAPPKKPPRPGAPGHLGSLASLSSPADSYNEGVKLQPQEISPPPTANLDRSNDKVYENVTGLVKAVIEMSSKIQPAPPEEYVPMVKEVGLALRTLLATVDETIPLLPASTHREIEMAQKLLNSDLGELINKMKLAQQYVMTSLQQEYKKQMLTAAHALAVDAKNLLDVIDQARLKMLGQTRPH

Take `COC(=O)[C@@]1(Cc2ccc(OC)cc2)[C@H]2c3cc(C(=O)N4CCCC4)n(Cc4ccc(O)c(OC)c4)c3C[C@H]2CN1C(=O)c1ccccc1`: the composite z-score in the experiment with Albumin (Bos taurus) came to 1.06; in [2], 1.18; in experiment [3], 0.437; in experiment [4], 0.845; in experiment [5] it was 3.32; in [6], 1.09. Also, the composite z-score with Sam68 (KHDRBS1) worked out at 0.535; in [7], 0.114; in experiment [8], 0.988; in [9], 2.89; in [10], 0.926; in [11], 0.264. The composite z-score is 0.724 in [12]; 0.379 in experiment [13]; -0.1 in experiment [14]; -0.304 in the experiment with Lefty1; 1.11 in experiment [16]. Moreover, in experiment [1], the composite Z-score is 1.64 (inactive). Further, the z-score is 1.44 in [15] and 1.62 (inactive) in experiment [17].
In the case of `COc1cc2c(cc1O)C(C1CC1)N(Cc1sc3ccccc3c1Cl)CC2` (stereo not given), the composite z-score with Albumin (Bos taurus) was 0.718; in experiment [2] it was -0.152; in [3] it was -0.0984; in experiment [4] it was 0.76; in [5], 2.69; in experiment [6], 0.862. In addition, the composite z-score in the experiment with Sam68 (KHDRBS1) is 0.888; in experiment [7] it was 0.185; in [8], 0.0387; in experiment [9] it was 1.53; in experiment [10] it was 0.87; in [11] it was -0.0249. Besides, the composite z-score in experiment [12] is 0.762; in experiment [13], 0.439; in [14] it was 0.124; in the experiment on Lefty1, -0.619; in [16], 0.402. In [1], the composite Z-score is -0.909 (inactive). Also, the z-score in [15] is -1.55; in experiment [17], -0.593 (inactive).
`CC(C)C(O)C1C=CC2C(=O)NC(=O)C2N1Nc1ccc(Cl)cc1Cl` (stereo not given): the composite z-score in the experiment with Albumin (Bos taurus) was 0.523; in [2], -0.0414; in experiment [3] it was -0.0659; in experiment [4] it was 0.751; in experiment [5], 1.78; in [6], 1.33. Further, the composite z-score with Sam68 (KHDRBS1) is 0.531; in experiment [7], -0.827; in experiment [8], -0.478; in experiment [9], 1.03; in experiment [10], 1.19; in experiment [11], 1.08. Besides, the composite z-score was 0.921 in [12]; 0.345 in experiment [13]; -0.292 in experiment [14]; -0.556 with Lefty1; 1.35 in experiment [16]. In [1], the composite Z-score was 0.449 (inactive). The z-score in experiment [15] was -0.518; in [17], -0.089 (inactive).
Consider `COc1cc(NN2C(C(O)c3ccco3)C=CC3C(=O)N(c4ccccc4)C(=O)C32)cc(OC)c1OC` (stereo not given), for which the composite z-score is 0.877 with Albumin (Bos taurus); -0.0328 in experiment [2]; -0.139 in experiment [3]; 0.574 in [4]; 1.13 in experiment [5]; 0.166 in experiment [6]. Moreover, the composite z-score is 0.203 in the experiment with Sam68 (KHDRBS1); -0.776 in [7]; 0.498 in experiment [8]; 0.284 in [9]; 1.06 in experiment [10]; 0.21 in experiment [11]. Moreover, the composite z-score in experiment [12] was -0.0129; in experiment [13], 0.363; in [14], -0.132; in the experiment with Lefty1, 0.199; in [16], 0.0464. Further, the composite Z-score in experiment [1] is 0.32 (inactive). The z-score is -0.16 in experiment [15] and -2.51 (inactive) in experiment [17].
For `CC(C)N1C(=O)C[C@@](C(=O)NCC(F)(F)F)(c2ccc([N+](=O)[O-])cc2)[C@H]1c1ccc(CO)cc1`, the composite z-score was 0.0344 with Albumin (Bos taurus); -0.0636 in [2]; -0.173 in [3]; 0.662 in experiment [4]; 1.22 in experiment [5]; -0.0253 in experiment [6]. Moreover, the composite z-score in the experiment on Sam68 (KHDRBS1) was 0.933; in [7], -0.035; in experiment [8] it was 0.688; in experiment [9] it was -0.203; in [10], 0.38; in [11], 0.611. Also, the composite z-score in experiment [12] was 0.0938; in experiment [13], 0.409; in experiment [14], -0.432; with Lefty1 it was 0.343; in experiment [16], 0.351. Moreover, the composite Z-score in experiment [1] is 0.447 (inactive). Further, the z-score in [15] is -0.279; in experiment [17], 1.58 (inactive).
On to `C#C[C@H](O[Si](C#Cc1ccc(Oc2ccccc2)cc1)(C(C)C)C(C)C)c1ccccc1`, for which the composite z-score is 0.687 with Albumin (Bos taurus); 0.0122 in [2]; -0.0057 in experiment [3]; 0.695 in [4]; 0.45 in experiment [5]; 0.484 in experiment [6]. The composite z-score with Sam68 (KHDRBS1) was 0.99; in [7] it was 0.662; in experiment [8] it was 0.971; in experiment [9], -0.179; in [10], 0.679; in experiment [11], -0.6. Besides, the composite z-score in experiment [12] was determined as 0.385; in experiment [13], 0.101; in experiment [14], 0.137; in the experiment on Lefty1, 0.104; in experiment [16] it was 0.0936. The composite Z-score in experiment [1] is 0.29 (inactive). In addition, the z-score in experiment [15] is -1.83; in experiment [17] it was 0.0848 (inactive).
